Among the data in PubChem BioAssay (NCI) are growth values, retold here.

This is part of a sample that, as a whole, favours compounds with a hit. Of some 83,000 tested, about 20% had one in any assay.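 48-hour exposure, single concentration, 96-well plates; percent growth endpoint where 0 means no net growth. Active: below 10.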 A number with no mark means an inactive call. Calls of active or inactive are those of the source.

This experiment deals with SNB-75 CNS. Put plainly: NCI-60 one-dose screen, 48 h (100 = growth as untreated, 0 = no growth, -100 = all killed). The note with it: 10 µM.
With `CCCCCCCNc1nc(C=O)ncc1-c1ccc(C(F)(F)F)cc1`, the growth was 97%.

`C#Cc1ccc(-n2c(/C=C/c3ccc4ccccc4n3)nc3ncccc3c2=O)cc1`: the growth was -59.2% (active).

In the case of `O=C1c2ccc3c4c(ccc(c24)C(=O)N1CCNCc1ccccc1)C(=O)N(CCNCc1ccccc1)C3=O`, the growth was 105%.

For `CCN(CC)Cc1cc(Nc2ccnc3cc(Cl)ccc23)ccc1OC`, the growth was 86.8%.

Take `Nc1ccc2c(c1)C1(CCC2)NC(=O)NC1=O` (centres undefined): the growth was 90.2%.

As for `O=C(Nc1cccc(Cl)c1)Nc1nccs1`, the growth is 91.6%.

`N=C(N)c1ccc(-c2ccc(-c3cccs3)s2)s1`: the growth is -31.7% (active).

Take `O=C1NC(=O)N(Cc2ccccc2)CC1Br` (centres undefined): the growth was 91.4%.

Take `COc1cc(C(=O)N2CCN(c3ccccc3OC)CC2)c(N)cc1OCCCN1CCN(c2ccccc2OC)CC1`: the growth is 104%.

For `CN(C)CCN=c1nc2c(c(N)n1-c1ccccc1)c(=S)n(-c1ccccc1)c(=S)n2-c1ccccc1`, the growth is 79%.

Regarding `CCOC(=O)c1ccc(NC(=O)Nc2ncc(Cl)cc2Cl)cc1`, the growth is 119%.

Turning to `CN(C)N=Nc1nn(C(=O)Nc2ccc(Cc3ccccc3)cc2)c2ccccc12`, the growth is 101%.

On to `CC(=O)N(C)c1ccc(Nc2ccc(Nc3ccc(N(C)C(C)=O)cc3)c3c2C(=O)c2ccccc2C3=O)cc1`, for which the growth is 73.9%.

For `CCOC(=O)C1(CC(C)C)CCOC1=O` (centres undefined), the growth was 86.8%.

For `COc1ccc2c(c1)nc(N)c1c3cccnc3cn21`, the growth was 42%.

On to `CSCCCNC(=O)c1ccc2c(c1)/C(=C/c1[nH]c(C)cc1C)C(=O)N2`, for which the growth was -1.79% (active).

`COc1cc(Cl)cc(-c2nn(-c3cccc(NC(=O)Nc4ccc(Cl)c(Cl)c4)c3)cc2-c2ccncc2)c1`: the growth was 16.2%.

Take `CC1=C(N2CCOCC2)C(N2CCOCC2)=C(C)C(=O)C1=O`: the growth was 97.4%.

As for `COc1cc(-c2nc(Nc3nc4ccccc4s3)[nH]c(=O)c2C#N)cc(OC)c1O`, the growth was 88.6%.

In the case of `COc1ccc(CN2CCC(N3CCCC3=O)c3cc(Cl)ccc32)cc1` (centres undefined), the growth is 103%.

For the compound `CC(=O)O[C@]1(C)CC[C@H]2[C@H](CNCCc3ccc(Cl)cc3)C(=O)O[C@@H]2C2=C(C)C(=O)C[C@H]21`, the growth was 64.1%.

Regarding `COc1ccc(-c2nn(-c3cccc(NC(=O)Nc4cc(C(F)(F)F)cc(C(F)(F)F)c4)c3)cc2-c2ccncc2)cc1Cl`, the growth is 6.77% (active).

Turning to `CN(CCc1ccccn1)c1ccccc1`, the growth is 92%.

Turning to `COc1ccc(N=C2C(=Nc3ccc(OC)cc3)N(c3ccc(N(C)C)cc3)C(=S)N2c2ccc(OC)cc2)cc1`, the growth is 8.69% (active).

Take `COc1cc2nc(Nc3cccc(NC(C)=O)c3)nc(N)c2cc1OC`: the growth was 85%.

Consider `C#Cc1ccc(-n2c(/C=C/c3ccc(Cl)c(F)c3)nc3ncccc3c2=O)cc1`, for which the growth was -64.7% (active).

Regarding `COc1cccc(Cn2c(-c3nonc3N)nc3ccccc32)c1`, the growth is -16.7% (active).

With `c1ccc([I+]c2ccccc2)cc1`, the growth was 63.6%.

Consider `O=C(c1cccs1)c1ccccc1Cc1ccccc1`, for which the growth was 94.4%.

For the compound `COc1ccc(-c2ccc(-c3ccc(C(=N)N)cn3)o2)cc1`, the growth was 61.1%.

For `Nc1c(C(=O)Nc2cccc3ccccc23)sc2nc3c(cc12)C(=O)CCC3`, the growth is 20.7%.

For `COc1ccc(Nc2ccnc(NCCNc3ccnc4cc(Cl)ccc34)n2)cc1`, the growth is 78.9%.

For the compound `O=C(Nc1ccc(Cl)c([N+](=O)[O-])c1)Nc1nc2ccccc2s1`, the growth was 94.2%.

`COc1cc(C(=O)/C=C/c2cc(-c3cc(OC)c(OC)c(OC)c3)n[nH]2)cc(OC)c1OC`: the growth is 54.9%.

As to `CC(=O)N1C/C(=C/c2ccc(Cl)cc2)C(=O)/C(=C/c2ccc(Cl)cc2)C1`, the growth was 30.1%.

With `COc1cc(/C=N/NC(=O)c2ccccc2Nc2cccc(C(F)(F)F)c2)cc(OC)c1OC`, the growth is 4.15% (active).

With `O=C1N=NC2=C1c1c3ccccc3c(O)n1CC2`, the growth was 103%.

Take `CS(=O)(=O)Nc1cccc(-c2cc(-c3ccccc3Cl)c(C#N)c(N)n2)c1`: the growth is -26.4% (active).

Consider `N#Cc1ncc(-c2ccc(C(F)(F)F)cc2)c(NCc2cc(C(F)(F)F)cc(C(F)(F)F)c2)n1`, for which the growth is 37.9%.
